Assay results published in the supplement of paper PMC6555819.

Assays:
Test in all cases: PBM binding z-score (relative to random genomic background probes); higher = stronger binding; sequences stand for … in GC…GCGATTGACAGCGTAGAATGAAGG
[1] = test system: PPARg:RXRa DBDmut IVT, anti-RXR (DBD mutation: RXRa K156A/R161A, NR concentration 270 nM, RXRa partner concentration 90 nM)
How it was run: (§1)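 Antibodies against each partner of ligand-free nuclear receptor dimers (one per run) detected binding on custom Agilent 4×180K protein-binding microarrays after 1 h incubation. The double-stranded probes had 34-nt variable regions carrying direct-repeat seeds, single-nucleotide variants, half-site ablations and random human genomic background sequences. Binding z-scores, from regression-normalized fluorescence, use the random background probes as reference.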

[2] = test system: PPARg:RXRa IVT, anti-PPARg (NR concentration 270 nM, RXRa partner concentration 90 nM)
How it was run: as §1

[3] = test system: PPARg DBDmut:RXRa IVT, anti-PPARg (DBD mutation: PPARg1 K132A/R137A, NR concentration 270 nM, RXRa partner concentration 90 nM)
How it was run: as §1

[4] = test system: PPARg DBDmut IVT, anti-PPARg (DBD mutation: PPARg1 K132A/R137A, NR concentration 270 nM)
How it was run: as §1

[5] = test system: PPARg homodimer (NR concentration 180 nM)
How it was run: as §1

[6] = test system: PXR:RXRa (NR concentration 270 nM, RXRa partner concentration 90 nM)
How it was run: as §1

[7] = test system: PXR homodimer (NR concentration 270 nM)
How it was run: as §1

[8] = test system: RARa:RXR (NR concentration 270 nM, RXRa partner concentration 90 nM)
How it was run: as §1

[9] = test system: RARa homodimer (NR concentration 270 nM)
How it was run: as §1

[10] = test system: RARb:RXRa (NR concentration 270 nM, RXRa partner concentration 90 nM)
How it was run: as §1

| Sequence | PBM binding z-score [1] | PBM binding z-score [2] | PBM binding z-score [3] | PBM binding z-score [4] | PBM binding z-score [5] | PBM binding z-score [6] | PBM binding z-score [7] | PBM binding z-score [8] | PBM binding z-score [9] | PBM binding z-score [10] |
| --- | --- | --- | --- | --- | --- | --- | --- | --- | --- | --- |
| CCTGCTAGGTCATGGTTAGCTAATCTACAGTATG | 4.51 | 3.71 | 1.31 | 0.491 | 3.42 | 1.38 | -0.137 | 2.44 | -0.015 | 3.65 |
| AGTCAAAGTTCACAAGGTAACGTAAGATTCAGCT | 0.681 | 3.67 | 1.19 | 0.956 | 3.05 | 4.78 | 2.84 | 4.51 | 2.08 | 4.82 |
| ATATGTAGGTTAGCAGGGGTCATTCAGACTAGGC | 6.72 | 6.32 | 3.05 | 2.47 | 4.78 | 6.38 | 2.6 | 6.55 | 2.44 | 3.5 |
| CATACTAGGTCACCGGAAGGTCAAAGTCCGCATG | 7.07 | 8.03 | 4.35 | 1.99 | 7.45 | 5.88 | 2.1 | 7.25 | 2.75 | 5.21 |
| CGAACGAGGGCATGAGTTGATAGTAAATGCCGAT | 3.01 | 1.98 | -0.123 | 0.201 | -0.00807 | 0.636 | 0.316 | 0.644 | -0.245 | 1.94 |
| GATACAGGCTCAAGGCCAGAGTACGCGTATTGAT | -0.731 | -0.511 | -0.646 | -1.16 | -1.02 | -0.534 | 0.0448 | -0.806 | -0.764 | -0.0838 |
| CAAACTAGGTCACAGAAGTCAAAGTCCGTGCGTA | 8.28 | 9.03 | 4.57 | 2.37 | 2.34 | 2.34 | 0.405 | 3.34 | 0.949 | 4.35 |
| ATACCAAGGTGATCGTGAGGTCGTCGATACTAAC | 0.722 | 1.25 | 0.727 | 0.964 | 0.798 | 2.36 | 0.524 | 1.84 | 0.592 | 1.3 |
| GAATATAGGTAATACAAGGTGAAAGTCCGATTGT | 6.67 | 6.08 | 2.27 | 1.21 | 1.32 | 0.776 | 0.722 | 1.33 | 1.55 | 0.909 |
| ATCTCTAGGTAAGAGTTCAGTGAATCCCGAGGAT | 1.35 | 2.7 | 0.769 | 1.17 | 1.09 | 2.32 | 2.16 | 0.952 | 0.264 | 1.96 |
| GCATATAGGTCATACAAGGTGAAAGTCCGATTGT | 6.81 | 7.41 | 3.79 | 2.08 | 2.85 | 4.68 | 0.812 | 4.41 | 1.09 | 4.29 |
| ACTAGTTGGTCAACTGAGGTCACACACAATTCGG | 2.42 | 3.75 | 1.07 | 0.421 | 2.02 | 6 | 1.2 | 4.59 | 1.19 | 4.1 |
| TTACCAAGGAGAAGGTCGTTGATCCCTCTGTAGA | -0.339 | -0.0762 | -0.116 | 0.61 | 0.455 | 1.03 | -0.292 | 1.34 | -0.134 | 0.537 |
| TGTCAAAGTTCAAGGGTAACGTAAGTATCCACAC | -0.0175 | 4.63 | 1.78 | 1.04 | 2.41 | 4.83 | 2.3 | 4.95 | 0.926 | 5.05 |
| CAAACTAGGTCACAGAGTTCAAAGTCCGTGCGTA | 8.6 | 9.07 | 5.41 | 5.72 | 4.68 | 6.97 | 14.2 | 5.88 | 1.27 | 4.91 |
| TAGCCTGGGTCATTGGGCCAGTATAGTACGCATC | 1.27 | 3.57 | 0.337 | -0.475 | 0.764 | 1.44 | -1.02 | 2.07 | -0.67 | 3.34 |
| CCTACTAGGCCAAAAAGGTCATTGATGCCGATAA | 5.03 | 4.58 | -0.262 | -0.187 | 2.71 | 4.88 | 5.01 | 5 | 1.4 | 4.09 |
| CCTTACAGGTCACTCCAGGTTATAGCATCGGAGT | 4.37 | 4.23 | 0.516 | 0.777 | 2.41 | 4.74 | 0.873 | 3.71 | 1.13 | 4.61 |
| CGCACTAGGTCAAGGACAGTGAATCTCCGCACGC | 8.02 | 7.89 | 1.21 | 0.566 | 1.2 | 1.15 | 0.0235 | 1.92 | 0.00773 | 3.92 |

| Sequence | PBM binding z-score [1] | PBM binding z-score [2] | PBM binding z-score [3] | PBM binding z-score [4] | PBM binding z-score [5] | PBM binding z-score [6] | PBM binding z-score [7] | PBM binding z-score [8] | PBM binding z-score [9] | PBM binding z-score [10] |
| --- | --- | --- | --- | --- | --- | --- | --- | --- | --- | --- |
| ATATGTAGGTTATCGGGTCATTTAGTTTGCGCAT | 7.62 | 7.25 | 1.55 | 1.71 | 3.3 | 3.33 | 4.87 | 3.6 | 1.47 | 2.56 |
| CCGAGTAGGTTATGGGGGATTCAGGCAACGGTGA | 4.03 | 3.95 | 3.42 | 4.43 | 2.01 | 1.17 | 1.05 | 1.26 | 1.69 | 1.33 |
| TCATGTAGGTAATACAGGTGAAAGTCGGCATCTA | 3.86 | 3.68 | 0.771 | 0.521 | 0.456 | 0.27 | -0.325 | 0.507 | 0.465 | 0.0857 |
| ACTATTAGTTGAGACGAGGGCAACCGTTAGGTTG | 0.0606 | 0.467 | 0.0213 | 0.173 | 0.552 | 1.36 | 0.226 | 0.588 | -0.132 | 1.1 |
| TCATATAGGTAAAAGGTGAAAGTAGGTGTGGTAA | 5.54 | 5.11 | 1.51 | 2.06 | 2.38 | 2.11 | 0.728 | 3.45 | 2.24 | 2.06 |
| ACTATTAGTTGAGATGAGGGCAACCGATAGGTTG | 0.105 | 0.33 | 1.25 | 0.632 | 0.972 | 1.35 | 0.727 | 0.676 | 1.33 | 1.22 |
| GATACAGGGGCAGCTAGAGGCCAGAGTATGGAAA | 0.509 | 0.442 | -0.18 | -0.917 | -0.0981 | -0.0351 | -0.216 | -0.106 | -0.394 | 1.57 |
| CAAACTAGGTCACAGAGGTCAAAGACCGTGCGTA | 8.39 | 9.08 | 7.99 | 2.78 | 5.75 | 6.86 | 10.2 | 7.44 | 2.59 | 5.37 |
| TCATATAAGTAAATGCTAGGTGAAAGTCCGATCT | 3.04 | 0.569 | 0.642 | 0.691 | 1.1 | 0.626 | 0.422 | 0.789 | 1.78 | 0.428 |
| CGTCCAAGGTCATAGTAGGTCAGTGAAGACAGAT | 4.15 | 5.33 | 1.45 | -0.159 | 2.97 | 5.67 | 2.73 | 5.14 | 1.92 | 5.12 |
| CCTCGGCGGACAGAAGGTCAGAGCTGTCCGCTTT | -0.348 | -0.163 | -2.18 | -2.03 | 0.787 | 1.26 | -0.667 | 1.57 | -0.497 | 2.52 |
| GCTAGTTGGTCAGTAAACGGTCACACACCGGTCG | 0.107 | 0.661 | 0.0589 | -0.0564 | 0.967 | 0.0338 | 0.06 | 0.591 | 0.301 | 1.76 |
| GCTGCTAGGTCAATTGATGGTCAGCTAAAGCTCG | 4.15 | 3.1 | -0.948 | 0.185 | 0.889 | 0.861 | -0.942 | 1.75 | -0.705 | 3.59 |
| TCATATAGGTAATACTGGTGAAAGTCGGCATCTA | 3.8 | 2.46 | 1.36 | 0.717 | 0.814 | 0.689 | -0.083 | 0.73 | 0.536 | 0.451 |
| ATACCAAGGTGATCGTGAGGTCGTGGATACTAAC | 0.55 | 1.38 | 0.414 | 0.297 | 1.2 | 2.53 | 0.492 | 3.03 | 0.48 | 1.65 |
| ACTATTAGATGACTTAGGGCAACCGATACGACGC | 0.577 | 0.319 | 1.54 | 1.42 | 1.03 | -0.0258 | 0.554 | 0.143 | 1.38 | 0.885 |
| CATACAGGGTCAACTAGGCCAGAGTAGGGACGGC | 2.92 | 4.23 | 1.17 | 0.243 | 2.2 | 3.61 | 0.451 | 4.7 | 0.953 | 4.66 |
| GCTATTGGTTGAAAGGGCAACCGAATGATTCTCG | 0.217 | 0.624 | 0.114 | -0.668 | 0.512 | 0.73 | 0.0657 | 1.48 | 0.176 | 1.87 |
| GCGACAGGGGCAAAGCAGGTTACCATAAGGTTGG | 0.177 | 0.684 | -0.131 | -0.736 | 0.212 | 0.934 | -0.112 | 1.19 | -0.459 | 1.47 |
